High-throughput results as filed in PubChem.
Rows were chosen to be rich in hits. Some 7.5% of all compounds tested hit in one or more screens of this group.
ELG1 genotoxic – inducers of genotoxicity in HEK293T ELG1-luciferase cells | HEK293T ELG1-luciferase reporter, luminescence, 16 h | Potency, µM (doses to about 46 µM), usual class: activators | hit rate 1.3% among 330,000 | AID 504466; also: nearly all actives have a fitted effect of over 60% in size
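Cells (2,000/well) expressing the ELG1-luciferase fusion are dosed by pin tool and kept 16 hr at 37 °C, 5% CO2. Signal comes from ONE-Glo luciferase reagent after 30 min at room temperature.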
Rab9 promoter act – Rab9 promoter activation; Huh7 Rab9 promoter-luciferase reporter, luminescence, 24 h; Potency, µM (top dose mostly 9.22 µM), actives largely listed as activators; hit rate 2.8% among 320,000; also: nearly all actives have a fitted effect of over 60% in size
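Cell-based reporter: Huh7 stable for Rab9 promoter-driven luciferase, plated in reduced-serum medium with 10% FBS at 1500 cells/well, compound-treated 24 h at 37 °C, luminescence read after 10 min reagent.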
FLuc counter – counter-screen for miR-21 project: firefly luciferase inhibitors or activators; P08659; purified FLuc, Km substrates, luminescence inhibition; Potency, µM (series often up to 57.5 µM), most hits filed as inhibitors; hit rate 6.9% among 360,000; AID 588342; also: nearly all actives have a fitted effect of over 55% in size
Target sequence (P08659 whole entry, looked up): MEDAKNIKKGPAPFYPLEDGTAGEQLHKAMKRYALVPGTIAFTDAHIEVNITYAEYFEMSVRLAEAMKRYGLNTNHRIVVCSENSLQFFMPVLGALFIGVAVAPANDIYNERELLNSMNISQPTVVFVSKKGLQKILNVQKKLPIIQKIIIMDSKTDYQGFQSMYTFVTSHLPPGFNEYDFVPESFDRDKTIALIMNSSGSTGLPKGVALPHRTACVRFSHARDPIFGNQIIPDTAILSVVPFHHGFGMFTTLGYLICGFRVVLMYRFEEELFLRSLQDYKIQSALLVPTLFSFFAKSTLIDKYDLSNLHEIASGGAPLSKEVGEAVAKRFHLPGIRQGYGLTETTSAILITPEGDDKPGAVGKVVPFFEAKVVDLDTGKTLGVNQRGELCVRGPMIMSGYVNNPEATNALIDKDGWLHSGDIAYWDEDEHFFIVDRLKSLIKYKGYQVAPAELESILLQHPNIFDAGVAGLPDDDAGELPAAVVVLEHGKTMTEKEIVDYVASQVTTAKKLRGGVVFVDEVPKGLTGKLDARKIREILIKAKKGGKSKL
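Biochemical qHTS of compounds, final roughly 60 µM downward over six points, against 10 nM purified firefly luciferase using Km concentrations of substrates (10 uM D-luciferin, 10 uM ATP) in Tris acetate pH 7.5 buffer; luminescence output.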
NPC1 prom act – NPC1 promoter activation; Huh7 NPC1 promoter luciferase reporter, 24 h; Potency, µM (titrated, usually from 9.22 µM), usual class: activators; hit rate 2.4% among 320,000; AID 485313; also: nearly all actives have a fitted effect of over 60% in size
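In 1536-well qHTS, Huh7 cells harboring an NPC1 promoter–luciferase construct received compound for 24 h; activation was quantified by luminescence following luciferase reagent addition.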
SMN2 splice enh – increases expression of the SMN2 splice variant. AID 1458. hit rate 2.8% among 210,000. HEK293 SMN2-luciferase splicing reporter, luminescence, 30-36 h. Potency, µM (titrated, usually from 46.1 µM), most hits filed as activators; also: nearly all actives have a fitted effect of over 55% in size
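qHTS luciferase splicing reporter: luminescence rises when SMN2 exon 7 is included in transfected HEK293 cells. Compound exposure lasted 30-36 h at 37C, with 4.5 mM final sodium butyrate as control, followed by a ONE-Glo read.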
A number is an active result; n = inactive; u = inconclusive; x = not tested or not shown. Calls follow the shape of the dose curve; as a rule, active = well fitted curve in the direction sought with a large enough effect; inconclusive = small, poorly fitted or top-dose-only effect, or another doubt; inactive = no such curve, though single readings can be large; an effect the other way counts as inactive or inconclusive.

SMILES	ELG1 genotoxic	Rab9 promoter act	FLuc counter	NPC1 prom act	SMN2 splice enh
Cc1cc(C(=O)Nc2sc(C)c(C)c2C#N)no1	11µM	n	19µM	n	x
Cc1ccc(OC(=O)c2ccc3snnc3c2)cc1	n	n	9.5µM	n	n
COC(=O)c1sccc1N/N=C/c1cccc(OC)c1O	u	3.2µM	0.95µM	3.5µM	0.56µM
COC(=O)Sc1nnc(-c2ccc(Br)cc2)o1	n	n	19µM	n	n
CSc1sccc1/C=C(/C#N)C(=O)c1ccco1	n	n	15µM	n	x
Cc1ccc2c(c1)COc1c3ccc(C(=O)N4CCCCC4)cc3nn1-2	u	u	3.79µM	3.16µM	x
CN(C)c1ccc(N=Nc2ccccc2C(=O)OCC(=O)N(C)C2CCCCC2)cc1	n	u	1.07µM	n	u
O=C(CN1C(=O)NC2(CCCCC2)C1=O)N1CCOCC1	n	n	n	n	x
O=C(Nc1ccc(F)cc1F)c1ccc2c(c1)OCCO2	u	0.631µM	4.78µM	0.501µM	x
O=C(Cc1ccc(F)cc1)Nc1nnc(SCC(=O)NC2CCCC2)s1	u	n	n	n	n
Cc1cc(C(=O)Nc2ccccn2)cs1	u	1.4µM	11µM	1.4µM	7.9µM
Cc1ccc2nc(-c3cccc(NC(=O)c4ccc(Br)o4)c3)oc2c1	x	x	2.69µM	x	n
Clc1ncccc1-c1nnn(-c2ccccc2Br)n1	u	n	17µM	n	x
CCN(CC)S(=O)(=O)c1ccc(NC(=S)NC(=O)CC(C)C)cc1	n	n	n	n	n
O=C(O)c1cccc(NC(=O)C2CCCO2)c1 (centres undefined)	n	n	n	n	n
C=CCN1C(=O)c2ccc(C(=O)N(C)CC(=O)Nc3cccc(F)c3)cc2C1=O	n	n	n	n	x
Fc1ccc(C2=NNC(=NCc3ccccc3)SC2)cc1F	n	u	u	u	u
Nc1nc(-c2ccccn2)nc(N)c1Cc1ccc(Cl)cc1Cl	n	n	u	n	n
COc1ccc([N+](=O)[O-])cc1NS(=O)(=O)Cc1ccccc1	n	n	n	n	x
CCOC(=O)C1CCN(S(=O)(=O)c2c(C)[nH]c(C)c2C(=O)N2CCCCC2)CC1	n	n	n	n	x
COc1ccc(OC)c(CNC(=O)c2ccc3nc(C(C)C)oc3c2)c1	x	x	n	x	x
CCc1ccc(-c2ccc(C(=O)C(F)(F)F)[nH]2)cc1	u	1.1µM	2.1µM	2µM	u
COc1cc(Cl)c(C)cc1NC(=O)c1sc2nc(C)cc(C)c2c1N	x	x	n	x	n
Cc1ccc(-c2cc(C(=O)NC3=NCCS3)c3cc(Br)ccc3n2)o1	n	n	6µM	n	n
CCOc1ccc(N(CC(=O)N2CCN(c3ccc(F)cc3)CC2)S(=O)(=O)c2c(C)noc2C)cc1	n	n	n	n	x
SMILES	ELG1 genotoxic	Rab9 promoter act	FLuc counter	NPC1 prom act	SMN2 splice enh
O=C(NCCC1=CCCCC1)c1ccc(Cl)c(S(=O)(=O)N2CCCCC2)c1	n	n	n	n	x
Cc1cc2nc3ccc(=[N+](C)C)cc-3sc2cc1N	n	n	17µM	n	x
Cc1ccsc1/C=C1\Oc2cc(OCC(=O)c3ccccc3)ccc2C1=O	n	n	2.7µM	n	n
CCOCCc1nn2c(=O)cc(COC(=O)c3ccc(NC(=O)C4CCCCC4)cc3)nc2s1	x	x	n	x	x
COc1ccccc1NC(=O)C(C)OC(=O)CCC1CCCCC1 (centres undefined)	n	n	n	n	x
Cc1cc(NC(=O)CCC2CCCCC2)no1	n	n	u	n	n
CCOC(=O)Cc1csc(SCC(=O)N(CC(C)C)c2c(N)n(Cc3ccccc3)c(=O)[nH]c2=O)n1	n	n	n	n	x
Cc1c(C(=O)N(C)c2cccc(C(F)(F)F)c2)sc2nc3n(c(=O)c12)CCCCC3	x	x	13µM	x	x
O=c1c2oc3nc4c(cc3c2ncn1CCCc1ccccc1)CCCC4	n	u	24µM	n	x
COc1ccc(CN2CCN(c3nc4ccccc4s3)CC2)cc1	n	u	u	n	x
CC(C)c1ccc2[nH]c3c(c2c1)[C@@H]1CCN2C(=O)CCC[C@H](C3)[C@H]12	n	n	u	n	x
